Results on 9 molecules are retold here after PubChem BioAssay (Tox21).

Where “and” joins values, the source holds several entries; their conditions need not be identical. Equal values may be shown once. Unmarked numbers belong to inactive results. Inconclusive results are not listed. Calls of active or inactive are those of the source. Unless noted, calls follow the shape of the dose curve; as a rule, active = well fitted curve in the direction sought with a large enough effect in the repeat runs; inconclusive = weak or mixed curves; inactive = no such curve, though single readings can be large; an effect the other way counts as inactive or inconclusive.

Experiment [1] is described as follows: qHTS assay to identify small molecule agonists of the constitutive androstane receptor (CAR) signaling pathway - cell viability counter screen (AID 1224836). Also: nearly all actives have a fitted effect of over 45% in size. Also: potency is read from the fitted curve at half-maximal effect. As to viability change, negative = cytotoxic: series mostly up to about 92 µM. In a few lines: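 Counter screen multiplexed with the CAR reporter readout: HepG2 cells co-transfected with hCAR and the CYP2B6-2.2kb construct receive a 15-concentration compound series and 0.75 uM PK11195 (final), then CellTiter-Fluor fluorescence is read after 23 h.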

A short description of experiment [2]: qHTS assay to identify small molecule antagonists of the constitutive androstane receptor (CAR) signaling pathway - cell viability counter screen (AID 1224837). Also: nearly all actives have a fitted effect of over 45% in size. Also: potency is read from the fitted curve at half-maximal effect. As to activity change, negative = cytotoxicity: series mostly up to about 92 µM. In a few lines: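 To flag cytotoxic false antagonists, HepG2 hCAR/CYP2B6-2.2kb cells were treated 23 hr with 15-concentration compound series and 50 nM CITCO at 37 C/5% CO2; CellTiter-Fluor fluorescence was the measured end point.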

In experiment [3] the target is Nuclear receptor subfamily 1 group I member 3 (Homo sapiens) (UniProt Q14994). Briefly: qHTS assay to identify small molecule antagonists of the constitutive androstane receptor (CAR) signaling pathway (AID 1224838).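 Also: HepG2 cells stably expressing hCAR with CYP2B6 luciferase reporter stimulated by CITCO; nearly all actives have a fitted effect of over 40% in size.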 Also: potency is read from the fitted curve at half-maximal effect. In a few lines: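 Human hepatoma HepG2 cells expressing hCAR and a CYP2B6 promoter (2.2 kb) luciferase construct; compound titration (15 points) with 50 nM CITCO final, 24 h at 37 C/5% CO2; luminescence via ONE-Glo after 30 min at room temperature.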
Sequence of Nuclear receptor subfamily 1 group I member 3 (Homo sapiens) (Q14994 whole entry, looked up): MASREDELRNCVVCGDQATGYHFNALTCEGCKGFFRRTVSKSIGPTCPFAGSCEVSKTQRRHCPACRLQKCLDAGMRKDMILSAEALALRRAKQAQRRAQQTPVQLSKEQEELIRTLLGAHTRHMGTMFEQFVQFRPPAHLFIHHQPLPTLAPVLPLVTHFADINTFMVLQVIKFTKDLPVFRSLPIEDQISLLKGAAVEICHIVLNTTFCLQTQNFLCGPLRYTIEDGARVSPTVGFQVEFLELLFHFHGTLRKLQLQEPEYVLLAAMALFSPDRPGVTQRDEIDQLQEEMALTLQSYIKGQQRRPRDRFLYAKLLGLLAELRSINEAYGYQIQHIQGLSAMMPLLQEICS

For experiment [4] the target is unchanged. The experiment in a line: qHTS assay to identify small molecule agonists of the constitutive androstane receptor (CAR) signaling pathway (AID 1224839). Also: nearly all actives have a fitted effect of over 15% in size. Also: potency is read from the fitted curve at half-maximal effect. As to activation: series mostly up to about 92 µM. In a few lines: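 A 15-concentration quantitative screen uses HepG2 cells co-transfected stably with human CAR and CYP2B6-2.2kb reporter. Treatment lasts 24 h with 0.75 uM PK11195 final present; ONE-Glo luminescence is the signal.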

Experiment [5] can be described thus: qHTS assay to identify small molecule antagonists of the estrogen related receptor signaling pathway with the pleiotropic PPARgamma coactivator (PGC) from Tox21 10K library - cell viability counter screen (AID 1224840; active = well fitted cell-killing curve with a large enough effect in the repeat runs, not every such curve was filed as active; also: nearly all actives have a fitted effect of over 40% in size; also: potency is read from the fitted curve at half-maximal effect). In a few lines: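 Seeded PGC/ERR cells (2,000/well, 6 h, 37 C/5% CO2) get compound by pin tool; 17.5 h incubation at 37 C; CellTiter-Fluor added, 30 min, fluorescence measured.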

For experiment [6], the target named is Thyrotropin receptor (Homo sapiens) (UniProt P16473). The experiment in a line: qHTS assay to identify small molecule agonists of the thyroid stimulating hormone receptor (TSHR) signaling pathway (AID 1224843; calls by dose curve; also: nearly all actives have a fitted effect of over 45% in size). In a few lines:
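Using 15 concentrations per compound in triplicate, cAMP production was monitored in TSHR-HEK293 cells after 30 min compound incubation at RT; HTRF reagents followed, with fluorescence intensity recorded after 1 h.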

Experiment [7] can be described thus: qHTS assay to identify small molecule agonists of the hypoxia (HIF-1) signaling pathway - cell viability counter screen (AID 1224844; calls by dose curve; also: nearly all actives have a fitted effect of over 50% in size; also: potency is read from the fitted curve at half-maximal effect). In a few lines: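 HRE-bla ME-180; 0.5% dFBS; cpd 17 h, 37C, 5% CO2; CellTiter-Glo lum., 30 min RT, post-FRET read, same wells.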
The nature of experiment [8]: qHTS assay to identify small molecule agonists of H2AX (AID 1224845; active = well fitted activation curve with a large enough effect in the signal ratio in the repeat runs, not every such curve was filed as active; the % refers to the signal ratio). In a few lines: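 Wild-type CHO-K1 cells plated overnight, then exposed 3 hr at 37C to compounds at 15 concentrations (0.76% DMSO). Lysed, then HTRF anti-pH2AX(S139)-cryptate/anti-H2AX-d2 detection after 24 hr at room temperature; emissions 665 and 620 nm.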
The nature of experiment [9]: qHTS assay to identify small molecule agonists of H2AX - cell viability counter screen (AID 1224847; calls by dose curve; also: nearly all actives have a fitted effect of over 30% in size; also: potency is read from the fitted curve at half-maximal effect; as to activity change, negative = cytotoxicity: top concentration of the series differs between compounds). In a few lines: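 We seed wild-type CHO-K1 cells overnight, treat them for 3 hr at 37C with compounds in 15-concentration series, and quantify remaining viability by CellTiter-Glo luminescence.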
The nature of experiment [10]: qHTS RealTime-Glo MT Cell Viability Assay in HepG2 cells - 24 hour (AID 1224867). Also: nearly all actives have a fitted effect of over 50% in size. Also: potency is read from the fitted curve at half-maximal effect. In a few lines: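 HepG2 cells were seeded at 600 cells/well together with NanoLuc luciferase and a cell-permeant prosubstrate, preincubated 5 h at 37 C/5% CO2, then pin-dosed with compounds in DMSO. Nonlytic luminescence from viable cells was read at each time point.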
Experiment [11] can be described thus: qHTS RealTime-Glo MT Cell Viability Assay in HEK293 cells - 32 hour (AID 1224868). Also: nearly all actives have a fitted effect of over 50% in size. Also: potency is read from the fitted curve at half-maximal effect. As to activity change, negative = cytotoxic: top concentration of the series differs between compounds. In a few lines: (§1)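 HEK293 cells were seeded at 600 cells/well together with NanoLuc luciferase and cell-permeant prosubstrate, preincubated 5 h at 37 C/5% CO2, then given compound in DMSO by pintool. Luminescence from viable-cell prosubstrate reduction was read repeatedly over 40 h.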

A short description of experiment [12]: A CellTox Green Cytotoxicity Assay to monitor cytotoxicity in HEK293 cells - 0 hour (AID 1224869). Also: nearly all actives have a fitted effect of over 50% in size. In a few lines: (§2)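 Tox21 screen in HEK293: membrane-impermeant cyanine dye fluoresces on binding dead-cell DNA; compound pinned 5 h post-seeding, plates held at 37 C, signal read repeatedly through 40 h.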
Experiment [13] in a line: A CellTox Green Cytotoxicity Assay to monitor cytotoxicity in HEK293 cells - 40 hour (AID 1224871). Also: nearly all actives have a fitted effect of over 45% in size. Also: potency is read from the fitted curve at half-maximal effect. In a few lines:
as §2

A short description of experiment [14]: qHTS RealTime-Glo MT Cell Viability Assay in HEK293 cells - 16 hour (AID 1224872). Also: nearly all actives have a fitted effect of over 50% in size. Also: potency is read from the fitted curve at half-maximal effect. As to activity change, negative = cytotoxicity: top concentration of the series differs between compounds. In a few lines: as §1
Experiment [15] is described as follows: qHTS RealTime-Glo MT Cell Viability Assay in HepG2 cells - 40 hour (AID 1224870). Also: nearly all actives have a fitted effect of over 50% in size. Also: potency is read from the fitted curve at half-maximal effect. In a few lines: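 HepG2 cells mixed with RealTime-Glo MT reagents (NanoLuc plus cell-permeant prosubstrate) were seeded at 600 cells/well, incubated 5 h at 37 C/5% CO2, then pinned with compounds in DMSO; nonlytic luminescence tracked viability during 40 h treatment.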
% is scaled to controls: 0 for no effect and ±100 for the full control effect.

Sequence of Thyrotropin receptor (Homo sapiens) (P16473 whole entry, looked up): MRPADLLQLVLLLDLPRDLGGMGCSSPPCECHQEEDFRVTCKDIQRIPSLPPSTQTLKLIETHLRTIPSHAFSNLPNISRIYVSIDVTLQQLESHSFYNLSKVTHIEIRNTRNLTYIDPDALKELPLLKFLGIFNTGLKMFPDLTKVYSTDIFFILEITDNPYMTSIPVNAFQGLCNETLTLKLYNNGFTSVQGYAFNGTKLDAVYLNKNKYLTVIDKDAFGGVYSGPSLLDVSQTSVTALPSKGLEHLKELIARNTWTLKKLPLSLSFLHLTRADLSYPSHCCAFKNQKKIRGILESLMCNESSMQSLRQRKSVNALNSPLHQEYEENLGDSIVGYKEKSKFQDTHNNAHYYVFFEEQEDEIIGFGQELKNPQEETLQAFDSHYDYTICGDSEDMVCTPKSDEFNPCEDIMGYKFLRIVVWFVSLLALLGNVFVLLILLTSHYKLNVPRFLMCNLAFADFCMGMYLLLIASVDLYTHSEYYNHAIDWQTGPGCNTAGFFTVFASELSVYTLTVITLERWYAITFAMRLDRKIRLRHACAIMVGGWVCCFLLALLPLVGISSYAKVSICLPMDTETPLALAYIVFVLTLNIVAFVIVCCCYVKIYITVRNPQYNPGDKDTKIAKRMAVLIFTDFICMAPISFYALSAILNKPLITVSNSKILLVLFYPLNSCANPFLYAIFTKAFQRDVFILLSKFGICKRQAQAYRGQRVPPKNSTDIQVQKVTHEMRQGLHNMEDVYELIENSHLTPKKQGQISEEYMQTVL

As to `CCOCN(C(=O)CS(=O)(=O)O)c1c(C)cccc1CC`, the Potency result in [1], in experiment [2], in [3], in [4], in [5] and in [6] was “inactive” throughout. For the same molecule, the Potency entry in [7], in experiment [8], in experiment [9], in [10], in experiment [11] and in [12] was “inactive” throughout. For the same molecule, the Potency entry in experiment [13] and in experiment [14] was “inactive” in each case.

For `CCCCCCCCCCCCOC(=O)c1cc(O)c(O)c(O)c1`, the Potency in experiment [1] was 68.3 µM (active); in experiment [2], 68.3 µM (active); in experiment [3], 76.6 µM (active); in experiment [5], 30.5 µM (active) and 6.11 µM (active); in experiment [7], 48.8 µM (active) and 54.9 µM (active); in experiment [9], 100 µM (active). In addition, the Potency in [10] was 54.7 µM (active) and 49 µM (active); in [11], 3.87 µM (active) and 3.47 µM (active); in experiment [13], 34.5 µM (active) and 49 µM (active); in experiment [14] it was 6.89 µM (active) and 5.49 µM (active). Further, the Potency result in [4], in [6] and in [12] was “inactive” throughout.

On to `Cc1cccc(C)c1NC(=O)CN1CCN(CCCC(c2ccc(F)cc2)c2ccc(F)cc2)CC1`, for which the Potency in experiment [1] is 23.7 µM (active); in [2], 23.7 µM (active); in experiment [10] it was 23.9 µM (active); in experiment [11] it was 9.52 µM (active); in experiment [15], 23.9 µM (active); in [13], 21.3 µM (active). Besides, in experiment [14], the Potency was 10.7 µM (active). Moreover, the Potency entry in experiment [3], in [4], in experiment [5], in experiment [6] and in experiment [12] was “inactive” each time.

Consider `CCC(=O)OCCc1ccccc1`, for which the Potency entry in experiment [1], in [2], in experiment [3], in [4], in experiment [5] and in experiment [7] was “inactive” each time. The Potency result in [8], in [9], in experiment [10], in experiment [11], in [12] and in experiment [15] was “inactive” in each case. Moreover, the Potency entry in experiment [13] and in [14] was “inactive” throughout.

On to `COc1ccccc1C=O`, for which the Potency result in [1], in experiment [2], in experiment [3], in experiment [4], in experiment [5] and in [6] was “inactive” each time. Moreover, the Potency result in experiment [7], in experiment [8], in experiment [9], in experiment [10], in experiment [11] and in [13] was “inactive” throughout. The Potency entry in experiment [14] was “inactive”.

For `CCCCCCCCCCCC(=O)N(CC)CC`, the Potency result in [1], in experiment [2], in experiment [3], in [5], in experiment [6] and in experiment [8] was “inactive” in each case. The Potency result in experiment [12], in experiment [15], in experiment [13] and in experiment [14] was “inactive” in each case. Also, in experiment [4], the Potency was 54.5 µM (active).

In the case of `O=C=NCc1cccc(CN=C=O)c1`, the viability change, negative = cytotoxic in experiment [1] is -4.88% [at 19 µM]; in [5] it was -5.21% [at 19 µM]. For the same molecule, the activity change, negative = cytotoxicity in experiment [2] is -0.191% [at 19 µM]; in experiment [7], 6.46% [at 15.8 µM]; in experiment [9], 1.36% [at 31.6 µM]; in experiment [14], 2.12% [at 15.8 µM]. In addition, the activity, negative = inhibition in experiment [3] is -4.42% [at 19 µM]. The activation in experiment [4] is -1.77% [at 19 µM]; in experiment [6] it was 1.05% [at 19 µM]. Also, in [8], the activation (H2AX phosphorylation) was -2.62% [at 31.6 µM]. For the same molecule, the results for the activity change, negative = cytotoxic in experiment [11] and in experiment [15] were 6.09% [at 15.8 µM] and 0.58% [at 15.8 µM], respectively. Further, the cytotoxicity in experiment [12] was -8.38% [at 15.8 µM]. The cytotoxicity increase in experiment [13] is -14.1% [at 15.8 µM].

With `c1ccc2c(c1)CCC2`, the Potency result in experiment [1], in [2], in experiment [3], in [4], in experiment [5] and in experiment [6] was “inactive” each time. Moreover, the Potency entry in experiment [7], in [8], in experiment [9], in experiment [10], in experiment [11] and in [12] was “inactive” each time. For the same molecule, the Potency result in [15], in experiment [13] and in experiment [14] was “inactive” in each case.

Turning to `C=CC(=O)OCCN(CC)CC`, the Potency result in [1], in experiment [2], in experiment [3], in experiment [4], in [5] and in [6] was “inactive” in each case. Moreover, the Potency result in experiment [8], in experiment [9], in [10], in experiment [11], in [12] and in experiment [15] was “inactive” each time. Also, the Potency result in experiment [13] and in experiment [14] was “inactive” throughout.
